According to the supplement of paper PMC4166925:
± gives the standard deviation of the averaged measurements. The full ranking holds about 33,000 sequences; the median of “E-score (dimensionless, -0.5 to 0.5)” is about -0.049, and the highest 2% start at about 0.37. The entries come from a sample that favours the highest values as a whole.

test system: T1, PmTbr T-box DNA-binding domain (GST fusion); experiment: PBM E-score of 8-mer (E-score (dimensionless, -0.5 to 0.5)); Tbr is Tbrain of the sea star Patiria miniata (Pm) or the sea urchin Strongylocentrotus purpuratus (Sp); higher = stronger binding preference; conditions: the construct has about 5 more residues each side
T1 sequence: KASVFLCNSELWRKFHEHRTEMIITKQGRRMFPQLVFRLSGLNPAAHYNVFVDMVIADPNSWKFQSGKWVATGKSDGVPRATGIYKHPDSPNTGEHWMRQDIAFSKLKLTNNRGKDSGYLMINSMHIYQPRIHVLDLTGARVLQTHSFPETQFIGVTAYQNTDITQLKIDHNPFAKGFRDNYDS
Outline: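 Universal Agilent oligonucleotide arrays, made double-stranded by primer extension, were incubated with 200 nM GST-fused Tbr T-box DNA-binding domain in PBS (pH 7.5). The protein was expressed in BL21 E. coli at 20 °C and purified by glutathione affinity chromatography. After scanning and quantification, the Universal PBM Analysis Suite assigned an enrichment E-score to each ungapped 8-mer, averaged over duplicate arrays.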

Sequence | PBM E-score of 8-mer
AGTTGCGG | 0.0771 ± 0.12
GTTAGGCA | -0.0852 ± 0.013
GCTAAGGA | -0.08306 ± 0.00035
CAGACCCA | -0.0557 ± 0.00088
CCTAAGAC | -0.178 ± 0.094
AGTGTGGA | 0.354 ± 0.0036
AAGTGACC | 0.185 ± 0.041
ACGAGGTG | 0.4446 ± 0.0042
CCACGCTA | -0.0567 ± 0.028
CGGTTTGA | -0.1932 ± 0.0019
CACCTAAC | 0.408 ± 0.028
GTATTCGA | 0.0428 ± 0.0073
ATCAGTGG | -0.0659 ± 0.059
CCCACACG | 0.0862 ± 0.0074
TATAAGGA | -0.154 ± 0.073
TATTGGGA | -0.222 ± 0.0037
ACGTGACG | 0.346 ± 0.0083
AAAAGTGG | 0.107 ± 0.0099
GCTGTTCA | 0.0254 ± 0.024
CCTTCACG | 0.213 ± 0.0063
CACATTGG | 0.281 ± 0.053
GTGCGAGA | 0.43391 ± 0.00018

Sequence | PBM E-score of 8-mer
ACTATGCT | 0.00416 ± 0.025
GGGGCTGA | -0.1789 ± 0.00037
CCTCACCA | 0.141 ± 0.045
GACCACCA | -0.142 ± 0.031
CTCACCGC | 0.055 ± 0.076
GGCATTTA | 0.00349 ± 0.0029
CGTCACAG | 0.243 ± 0.014
CGTGCTAG | 0.287 ± 0.027
AGTTCACG | 0.32 ± 0.02
AGCGAACG | 0.0481 ± 0.02
GTCGACGA | 0.155 ± 0.015
ACCGTGTG | 0.218 ± 0.0082
ACCGTCAC | 0.288 ± 0.0081
CACCTCTA | 0.44129 ± 0.00038
AGTGACAC | 0.44 ± 0.0087
ACGCGTGA | 0.38 ± 0.012
CACCTTGA | 0.383 ± 0.017
CATAACAC | 0.42 ± 0.0089
CTAGGTCC | -0.13 ± 0.071
GACCTACA | -0.125 ± 0.019
AGTCGACA | 0.253 ± 0.013
AGTCAAAG | -0.132 ± 0.081

Sequence | PBM E-score of 8-mer
CGCGAACG | 0.375 ± 0.017
ATACTTGG | -0.174 ± 0.046
CTCACATA | 0.0666 ± 0.017
ATTTCGCA | 0.378 ± 0.0045
ACTTAAAG | 0.0623 ± 0.041
CGTTAACC | 0.0384 ± 0.0052
ACCGACAT | 0.0334 ± 0.031
AAACTTCG | 0.00852 ± 0.068
GGGCGTAA | 0.118 ± 0.012
GGGCGCGA | 0.409 ± 0.02
AGCTCCCA | -0.308 ± 0.076
CCAACACG | 0.274 ± 0.0077
CCCATTTA | 0.0289 ± 0.005
GGTGTCAC | 0.481 ± 0.0062
CACACATA | 0.365 ± 0.021
AGTGTTAG | 0.407 ± 0.014
ACCCTACG | 0.0529 ± 0.027
AACACGTT | 0.386 ± 0.014
ACAACGCA | 0.105 ± 0.03
CGTGATAA | 0.251 ± 0.034
AACCTTGG | -0.183 ± 0.041
AGTCAATG | -0.195 ± 0.041

Sequence | PBM E-score of 8-mer
CACTTTCG | 0.258 ± 0.004
ACACTTTA | 0.338 ± 0.029
CGTAACAC | 0.365 ± 0.011
ACTTGTGG | 0.196 ± 0.014
ACCACGCG | 0.1217 ± 0.0011
CCTAGAGG | -0.0482 ± 0.018
GCTACAGC | -0.2 ± 0.12
AGTTCTTG | -0.0105 ± 0.0029
AACTTAAT | -0.0144 ± 0.063
AAACCATC | -0.0959 ± 0.018
CCTTATGC | -0.139 ± 0.041
GATTCACC | -0.167 ± 0.0053
CGGTGTAG | 0.134 ± 0.1
GAGGTGCA | 0.367 ± 0.0099
CTAGGTGC | 0.403 ± 0.008
CGGGCCCG | 0.108 ± 0.013
CTGTGACA | 0.3356 ± 0.0016
CGGATGCC | -0.239 ± 0.09
CAGGCGTA | -0.0498 ± 0.043
AGGTGTAG | 0.408 ± 0.0046
GGTAGAGA | -0.124 ± 0.0055
AGTGTGAA | 0.48836 ± 0.00035
